The values below come from PubChem BioAssay (NCATS).

What all share (experiment): qHTS profiling for inhibitors of Plasmodium falciparum proliferation (AID 504749); also: nearly all actives have a fitted effect of over 60% in size
Holding throughout (conditions): P. falciparum in erythrocytes, SYBR Green DNA, 72 h; series mostly up to 28.7 µM
Background: Quantitative high-throughput screening tests each substance at several concentrations.

Experiment [1] deals with CP268. The gist of the method: (§1)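 P. falciparum-infected erythrocytes (0.3% parasitemia, 2.5% hematocrit final) were exposed to compounds for 72 h at 37 C in 5% CO2, then lysed with SYBR Green buffer overnight at room temperature; parasite DNA fluorescence was normalized to artemisinin and DMSO controls.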
Experiment [2] relates to CP269. The gist of the method: as §1
The subject of experiment [3] is CP286. The gist of the method: as §1
The subject of experiment [4] is CP291. The method, boiled down:
as §1

In experiment [5] the test system is CP297. The method, boiled down: as §1
Experiment [6] has as its system CP305. The gist of the method:
as §1

Experiment [7] relates to CP315. The method, boiled down: as §1
The test system of experiment [8] is CP325. The gist of the method: as §1
Experiment [9] has as its system CP329. The method, boiled down: as §1
The test system of experiment [10] is CP335. The method, boiled down:
as §1

Experiment [11] concerns DFO2036. The gist of the method: as §1
Experiment [12] deals with DIV14. The method, boiled down: as §1
Experiment [13] deals with DIV17. The gist of the method: as §1
Experiment [14] concerns DIV30. The gist of the method: as §1
Experiment [15] relates to Dd2. The method, boiled down:
as §1

The test system of experiment [16] is ECU. The gist of the method: as §1
In experiment [17] the test system is FAB9. The method, boiled down:
as §1

In experiment [18] the test system is GB4. The gist of the method: as §1
The subject of experiment [19] is HB3. The gist of the method: as §1
Experiment [20] deals with ICS. The method, boiled down: as §1

Records with an inconclusive call do not appear. Activity calls are given as the source filed them. Calls follow the shape of the dose curve; as a rule, active = well fitted inhibition curve with a large enough effect; inconclusive = small, poorly fitted or top-dose-only effect; inactive = flat fitted curve, though single readings scatter.
Potency is read from the fitted curve at half-maximal effect.

Consider `O=C(O)CC(O)C(=O)O` (stereo not given), for which the Potency entry in [1], in experiment [2], in experiment [3], in [4], in [5] and in experiment [6] was “inactive” each time. In addition, the Potency entry in [7], in [8], in [9], in experiment [10], in [11] and in experiment [12] was “inactive” in each case. The Potency result in [13], in [14], in [15], in experiment [16], in experiment [17] and in experiment [18] was “inactive” in each case. Besides, the Potency result in experiment [19] and in experiment [20] was “inactive” throughout.
With `CC(=O)Nc1ccc(/C=N/NC(N)=S)cc1`, the Potency result in [1], in experiment [2], in experiment [3], in experiment [4], in experiment [5] and in experiment [6] was “inactive” throughout. The Potency entry in experiment [7], in [8], in experiment [9], in experiment [10], in experiment [11] and in [12] was “inactive” throughout. For the same molecule, the Potency entry in experiment [13], in experiment [14], in [15], in [16], in [17] and in experiment [18] was “inactive” in each case. In addition, the Potency result in experiment [19] and in [20] was “inactive” in each case.
With `Cc1cc(O)cc2c1O[C@](C)(CCC[C@H](C)CCC[C@H](C)CCCC(C)C)CC2`, the Potency entry in experiment [1], in experiment [2], in [3], in [4], in experiment [5] and in [6] was “inactive” in each case. For the same molecule, the Potency entry in [7], in experiment [8], in experiment [9], in experiment [10], in experiment [11] and in [12] was “inactive” in each case. The Potency result in experiment [13], in [14], in experiment [15], in [16], in experiment [17] and in experiment [18] was “inactive” each time. Also, the Potency result in experiment [19] is “inactive”. Also, the Potency in [20] was 8.91 µM (active).
Consider `CCN(CC)CCNC(=O)c1cc(Cl)c(N)cc1OC`, for which the Potency result in experiment [1], in [2], in experiment [3], in experiment [4], in experiment [5] and in [6] was “inactive” throughout. For the same molecule, the Potency entry in experiment [7], in [8], in experiment [9], in experiment [10], in experiment [11] and in experiment [12] was “inactive” throughout. Besides, the Potency result in experiment [13], in [14], in [15], in [16], in experiment [17] and in experiment [18] was “inactive” throughout. The Potency result in experiment [19] and in experiment [20] was “inactive” in each case.
As to `COc1ccc(S(=O)(=O)Nc2nnc(CC(C)C)s2)cc1`, the Potency entry in experiment [1], in experiment [2], in [3], in experiment [4], in experiment [5] and in [6] was “inactive” each time. Moreover, the Potency result in experiment [7], in [8], in experiment [9], in [10], in experiment [11] and in [12] was “inactive” each time. Moreover, the Potency entry in [13], in experiment [14], in experiment [15], in [16], in experiment [17] and in experiment [18] was “inactive” throughout. Moreover, the Potency entry in [19] and in experiment [20] was “inactive” each time.
With `CC(O)CN(CCN(CC(C)O)CC(C)O)CC(C)O` (stereo not given), the Potency result in experiment [1], in experiment [2], in experiment [3], in experiment [4], in [5] and in experiment [6] was “inactive” each time. Besides, the Potency result in experiment [7], in experiment [8], in experiment [9], in experiment [10], in experiment [11] and in experiment [12] was “inactive” each time. Also, the Potency entry in experiment [13], in experiment [14], in [15], in experiment [16], in experiment [17] and in experiment [18] was “inactive” each time. Further, the Potency result in experiment [19] and in [20] was “inactive” each time.
In the case of `CC(O)COc1ccccc1` (stereo not given), the Potency result in experiment [1], in experiment [2], in experiment [3], in experiment [4], in [5] and in experiment [6] was “inactive” each time. The Potency result in experiment [7], in [8], in experiment [9], in [10], in experiment [11] and in experiment [12] was “inactive” throughout. Besides, the Potency result in [13], in experiment [14], in experiment [15], in experiment [16], in experiment [17] and in [18] was “inactive” throughout. The Potency entry in experiment [19] and in [20] was “inactive” throughout.
For the molecule `COc1ccccc1O`, the Potency entry in experiment [1], in [2], in experiment [3], in experiment [4], in [5] and in experiment [6] was “inactive” in each case. For the same molecule, the Potency result in experiment [7], in [8], in [9], in experiment [10], in experiment [11] and in [12] was “inactive” throughout. In addition, the Potency result in experiment [13], in [14], in experiment [15], in experiment [16], in experiment [17] and in experiment [18] was “inactive” in each case. Besides, the Potency entry in experiment [19] and in experiment [20] was “inactive” each time.
Regarding `CC1(C)CO[C@@H](CC(=O)O)CN1`, the Potency entry in experiment [1], in experiment [2], in experiment [3], in [4], in experiment [5] and in experiment [6] was “inactive” each time. Besides, the Potency result in experiment [7], in [8], in experiment [9], in [10], in experiment [11] and in experiment [12] was “inactive” in each case. The Potency entry in experiment [13], in experiment [14], in experiment [15], in experiment [16], in experiment [17] and in experiment [18] was “inactive” each time. The Potency result in experiment [19] and in [20] was “inactive” each time.
In the case of `CC(=O)NC(Cc1ccccc1)C(=O)O` (stereo not given), the Potency result in experiment [1], in experiment [2], in experiment [3], in [4], in [5] and in experiment [6] was “inactive” in each case. The Potency entry in experiment [7], in [8], in [9], in [10], in experiment [11] and in [12] was “inactive” in each case. Moreover, the Potency result in experiment [13], in [14], in experiment [15], in experiment [16], in experiment [17] and in experiment [18] was “inactive” each time. The Potency result in experiment [19] and in experiment [20] was “inactive” in each case.
Regarding `O=c1[nH]c(=O)c2[nH]c(=O)[nH]c2[nH]1`, the Potency result in experiment [1], in experiment [2], in experiment [3], in experiment [4], in [5] and in experiment [6] was “inactive” in each case. For the same molecule, the Potency entry in experiment [7], in [8], in experiment [9], in [10], in experiment [11] and in experiment [12] was “inactive” throughout. The Potency entry in [13], in experiment [14], in [15], in experiment [16], in experiment [17] and in experiment [18] was “inactive” each time. The Potency entry in experiment [19] and in experiment [20] was “inactive” throughout.
Consider `CCCCCCCCCCCCOS(=O)(=O)O`, for which the Potency entry in experiment [1], in experiment [2], in [3], in experiment [4], in experiment [5] and in experiment [6] was “inactive” throughout. Moreover, the Potency result in experiment [7], in experiment [8], in experiment [9], in experiment [10], in experiment [11] and in [12] was “inactive” throughout. For the same molecule, the Potency result in experiment [13], in [14], in [15], in [16], in experiment [17] and in [18] was “inactive” in each case. The Potency entry in experiment [19] and in experiment [20] was “inactive” each time.
Regarding `Nc1ccc(S(=O)(=O)Nc2ccccc2)cc1`, the Potency entry in [1], in experiment [2], in experiment [3], in [4], in experiment [5] and in experiment [6] was “inactive” in each case. In addition, the Potency entry in experiment [7], in experiment [8], in experiment [9], in [10], in experiment [11] and in [12] was “inactive” in each case. In addition, the Potency result in experiment [13], in experiment [14], in [15], in [16], in experiment [17] and in [18] was “inactive” each time. The Potency result in experiment [19] and in experiment [20] was “inactive” throughout.
As to `O=c1cc[nH]c(=O)[nH]1`, the Potency entry in experiment [1], in experiment [2], in experiment [3], in experiment [4], in experiment [5] and in [6] was “inactive” in each case. For the same molecule, the Potency entry in experiment [7], in [8], in experiment [9], in experiment [10], in [11] and in [12] was “inactive” throughout. In addition, the Potency entry in experiment [13], in experiment [14], in experiment [15], in [16], in [17] and in experiment [18] was “inactive” in each case. For the same molecule, the Potency entry in experiment [19] and in experiment [20] was “inactive” throughout.
